# Source: the supplement of paper PMC12819154, “High-throughput peptide-centric local stability assay extends protein–ligand identification to membrane proteins, tissues and bacteria” (Nature Structural & Molecular Biology, 2025)
# Compound: Nc1ncnc2c1ncn2[C@@H]1O[C@H](COP(=O)(O)OP(=O)(O)OP(=O)(O)O)[C@@H](O)[C@H]1O [adenosine 5'-triphosphate]
# Assay: log2 fold change of tryptic peptide abundance, ligand vs vehicle (limited proteolysis) (log2 ratio); higher = more trypsin-susceptible (destabilized)
# Settings: ligand concentration: 5 mM; sample: E. coli desalted lysate; replicate design: treated before aliquoting
# Method: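 HT-PELSA: desalted E. coli K-12 BW25113 lysate (with 12 mM MgCl2) incubated with 5 mM ATP (pH 7) or water for 30 min at 25 C, then a 4 min trypsin pulse at 22 C. Peptides were quantified by DIA-MS (4 replicates). Value is the peptide log2 fold change (treated/control); negative = stabilized. Scale: negative = ligand-stabilized region.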
# 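Also: lysate desalted by size exclusion to strip endogenous ATP, peptide intensities built from DIA-NN precursor signals, and peptides missing any value discarded before comparison.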
# UniProt P31660, sequence (P31660 whole entry): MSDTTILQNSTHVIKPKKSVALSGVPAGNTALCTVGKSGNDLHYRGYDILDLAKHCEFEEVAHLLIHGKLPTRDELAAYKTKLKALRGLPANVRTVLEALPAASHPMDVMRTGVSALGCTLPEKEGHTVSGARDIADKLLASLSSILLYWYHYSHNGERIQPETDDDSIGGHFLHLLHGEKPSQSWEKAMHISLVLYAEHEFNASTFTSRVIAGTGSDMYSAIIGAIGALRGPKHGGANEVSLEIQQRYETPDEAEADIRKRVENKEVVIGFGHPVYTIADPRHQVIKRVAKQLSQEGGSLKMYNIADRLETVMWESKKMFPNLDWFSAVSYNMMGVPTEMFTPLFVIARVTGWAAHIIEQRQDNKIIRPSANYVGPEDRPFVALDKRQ
# UniProt P76222, sequence (P76222 whole entry): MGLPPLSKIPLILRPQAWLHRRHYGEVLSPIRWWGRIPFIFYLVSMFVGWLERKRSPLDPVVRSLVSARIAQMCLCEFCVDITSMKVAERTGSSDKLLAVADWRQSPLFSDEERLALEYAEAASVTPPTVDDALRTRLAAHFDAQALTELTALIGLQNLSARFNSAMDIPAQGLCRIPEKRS
# UniProt P39325, sequence (P39325 whole entry): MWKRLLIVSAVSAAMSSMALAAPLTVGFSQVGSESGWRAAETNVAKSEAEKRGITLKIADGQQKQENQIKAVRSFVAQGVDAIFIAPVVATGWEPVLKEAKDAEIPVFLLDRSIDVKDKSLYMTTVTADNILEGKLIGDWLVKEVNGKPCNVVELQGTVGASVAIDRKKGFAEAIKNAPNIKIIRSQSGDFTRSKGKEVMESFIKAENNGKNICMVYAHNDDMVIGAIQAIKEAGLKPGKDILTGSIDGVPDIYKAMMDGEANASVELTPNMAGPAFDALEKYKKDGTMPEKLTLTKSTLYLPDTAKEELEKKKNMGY
# UniProt P27431, sequence (P27431 whole entry): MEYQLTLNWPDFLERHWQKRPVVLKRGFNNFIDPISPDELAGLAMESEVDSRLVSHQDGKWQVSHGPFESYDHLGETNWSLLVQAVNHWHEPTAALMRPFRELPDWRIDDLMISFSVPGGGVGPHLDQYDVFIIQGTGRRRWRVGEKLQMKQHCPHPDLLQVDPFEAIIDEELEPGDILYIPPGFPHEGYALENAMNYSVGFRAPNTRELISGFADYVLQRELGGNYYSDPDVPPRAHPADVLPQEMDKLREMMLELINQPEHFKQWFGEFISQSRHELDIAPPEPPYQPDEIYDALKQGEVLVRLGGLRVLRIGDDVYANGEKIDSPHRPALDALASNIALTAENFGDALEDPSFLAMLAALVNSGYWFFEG
# UniProt P24200, sequence (P24200 whole entry): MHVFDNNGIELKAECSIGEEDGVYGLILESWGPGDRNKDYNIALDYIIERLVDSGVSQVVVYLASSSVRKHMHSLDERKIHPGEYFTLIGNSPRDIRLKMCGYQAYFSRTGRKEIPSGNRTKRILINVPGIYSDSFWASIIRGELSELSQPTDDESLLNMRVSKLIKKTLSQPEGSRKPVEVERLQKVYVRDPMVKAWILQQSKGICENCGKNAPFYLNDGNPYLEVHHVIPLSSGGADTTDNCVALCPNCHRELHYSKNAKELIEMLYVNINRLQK
# UniProt P75919, sequence (P75919 whole entry): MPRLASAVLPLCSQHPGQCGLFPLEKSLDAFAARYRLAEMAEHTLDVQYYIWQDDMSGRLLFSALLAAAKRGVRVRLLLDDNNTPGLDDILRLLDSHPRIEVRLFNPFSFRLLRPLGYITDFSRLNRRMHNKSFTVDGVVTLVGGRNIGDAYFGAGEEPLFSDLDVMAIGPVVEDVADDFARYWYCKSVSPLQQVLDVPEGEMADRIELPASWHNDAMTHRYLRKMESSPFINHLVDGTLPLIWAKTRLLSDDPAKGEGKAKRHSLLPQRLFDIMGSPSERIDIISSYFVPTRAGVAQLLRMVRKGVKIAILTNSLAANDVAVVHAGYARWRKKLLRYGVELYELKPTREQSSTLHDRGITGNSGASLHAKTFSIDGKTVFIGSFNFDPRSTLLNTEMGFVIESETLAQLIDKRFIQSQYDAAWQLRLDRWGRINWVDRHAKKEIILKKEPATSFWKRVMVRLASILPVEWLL
# UniProt P77202, sequence (P77202 whole entry): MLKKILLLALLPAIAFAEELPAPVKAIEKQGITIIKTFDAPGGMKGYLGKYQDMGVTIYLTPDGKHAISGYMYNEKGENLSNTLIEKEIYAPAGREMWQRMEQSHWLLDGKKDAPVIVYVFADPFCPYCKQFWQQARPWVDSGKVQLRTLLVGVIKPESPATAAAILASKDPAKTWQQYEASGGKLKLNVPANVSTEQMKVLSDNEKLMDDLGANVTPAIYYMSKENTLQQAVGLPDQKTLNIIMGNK
# UniProt P39280, sequence (P39280 whole entry): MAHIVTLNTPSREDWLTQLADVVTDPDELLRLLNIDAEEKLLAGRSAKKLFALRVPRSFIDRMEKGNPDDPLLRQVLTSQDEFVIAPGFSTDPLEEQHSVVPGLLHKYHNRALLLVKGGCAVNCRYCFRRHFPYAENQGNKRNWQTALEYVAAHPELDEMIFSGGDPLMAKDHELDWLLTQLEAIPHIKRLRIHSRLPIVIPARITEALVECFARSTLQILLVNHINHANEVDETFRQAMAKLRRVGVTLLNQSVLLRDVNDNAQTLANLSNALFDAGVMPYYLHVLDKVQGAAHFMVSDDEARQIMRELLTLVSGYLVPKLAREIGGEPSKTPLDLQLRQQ
# UniProt P03813, sequence (P03813 whole entry): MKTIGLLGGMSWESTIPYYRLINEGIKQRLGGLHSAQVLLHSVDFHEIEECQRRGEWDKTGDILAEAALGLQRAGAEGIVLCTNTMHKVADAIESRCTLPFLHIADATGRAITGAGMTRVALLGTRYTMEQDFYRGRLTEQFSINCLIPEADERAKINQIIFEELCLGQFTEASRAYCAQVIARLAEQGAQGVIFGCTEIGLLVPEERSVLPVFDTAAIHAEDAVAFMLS
# UniProt P21893, sequence (P21893 whole entry): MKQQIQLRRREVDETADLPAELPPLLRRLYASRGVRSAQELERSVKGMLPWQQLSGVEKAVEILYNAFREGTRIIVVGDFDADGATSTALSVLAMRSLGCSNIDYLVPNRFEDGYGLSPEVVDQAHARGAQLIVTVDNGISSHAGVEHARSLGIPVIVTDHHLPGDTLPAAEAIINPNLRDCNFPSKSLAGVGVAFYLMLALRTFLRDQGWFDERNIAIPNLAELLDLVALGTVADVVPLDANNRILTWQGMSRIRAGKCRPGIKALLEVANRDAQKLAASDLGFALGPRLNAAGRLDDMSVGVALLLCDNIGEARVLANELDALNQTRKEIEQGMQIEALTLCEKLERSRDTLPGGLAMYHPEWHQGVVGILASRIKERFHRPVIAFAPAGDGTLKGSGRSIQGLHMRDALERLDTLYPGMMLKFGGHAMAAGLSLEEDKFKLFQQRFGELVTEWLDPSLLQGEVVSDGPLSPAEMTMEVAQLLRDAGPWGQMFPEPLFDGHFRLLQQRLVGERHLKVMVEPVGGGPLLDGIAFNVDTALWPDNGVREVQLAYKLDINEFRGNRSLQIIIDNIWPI
# UniProt P52073, sequence (P52073 whole entry): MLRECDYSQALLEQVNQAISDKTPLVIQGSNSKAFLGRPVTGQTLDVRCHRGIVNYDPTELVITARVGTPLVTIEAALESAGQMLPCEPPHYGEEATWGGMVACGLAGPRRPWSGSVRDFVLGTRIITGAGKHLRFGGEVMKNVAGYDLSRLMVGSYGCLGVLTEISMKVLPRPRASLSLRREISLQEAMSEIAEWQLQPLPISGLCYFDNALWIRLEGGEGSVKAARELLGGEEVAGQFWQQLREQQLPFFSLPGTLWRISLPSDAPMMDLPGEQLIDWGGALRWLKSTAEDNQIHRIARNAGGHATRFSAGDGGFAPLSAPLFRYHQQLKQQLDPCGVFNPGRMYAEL
# UniProt P45955, sequence (P45955 whole entry): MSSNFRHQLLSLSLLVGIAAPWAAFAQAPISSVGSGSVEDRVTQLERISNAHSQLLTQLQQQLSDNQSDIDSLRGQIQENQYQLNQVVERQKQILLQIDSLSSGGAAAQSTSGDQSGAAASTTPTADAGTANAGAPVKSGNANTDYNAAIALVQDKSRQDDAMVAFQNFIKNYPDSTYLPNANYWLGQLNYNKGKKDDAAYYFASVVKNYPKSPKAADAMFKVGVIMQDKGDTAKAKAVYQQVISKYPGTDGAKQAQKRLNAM
# UniProt P75821, sequence (P75821 whole entry): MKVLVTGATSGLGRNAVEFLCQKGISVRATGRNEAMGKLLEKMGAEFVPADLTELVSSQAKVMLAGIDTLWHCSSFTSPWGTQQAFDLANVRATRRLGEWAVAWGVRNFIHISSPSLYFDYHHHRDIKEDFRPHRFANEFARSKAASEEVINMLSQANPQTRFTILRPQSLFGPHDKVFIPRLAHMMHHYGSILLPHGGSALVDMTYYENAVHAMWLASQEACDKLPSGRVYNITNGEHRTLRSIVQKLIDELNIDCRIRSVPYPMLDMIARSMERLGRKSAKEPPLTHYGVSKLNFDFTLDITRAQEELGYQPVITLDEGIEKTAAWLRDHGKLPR
# UniProt P45523, sequence (P45523 whole entry): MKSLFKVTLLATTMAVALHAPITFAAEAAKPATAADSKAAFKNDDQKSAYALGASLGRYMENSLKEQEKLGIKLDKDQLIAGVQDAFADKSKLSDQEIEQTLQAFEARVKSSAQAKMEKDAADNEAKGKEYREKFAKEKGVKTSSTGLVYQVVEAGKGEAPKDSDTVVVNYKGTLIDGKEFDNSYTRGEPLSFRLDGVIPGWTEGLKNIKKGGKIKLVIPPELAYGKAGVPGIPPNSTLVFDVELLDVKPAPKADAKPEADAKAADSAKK
row,Target,log2 fold change
1,"UniProt P39383 (peptide sequence: MLESHLR, peptide start residue: 221)",-0.592
2,"UniProt P52073 (peptide sequence: LEGGEGSVK, peptide start residue: 217)",-0.566
3,"UniProt P27431 (peptide sequence: EMMLELINQPEHFK, peptide start residue: 252)",0.714
4,"UniProt P45523 (peptide sequence: GTLIDGKEFDNSYTR, peptide start residue: 173)",0.527
5,"UniProt P36928 (peptide sequence: EAVSEWLYR, peptide start residue: 44)",0.728
6,"UniProt P45955 (peptide sequence: AVYQQVISKYPGTDGAK, peptide start residue: 238)",0.687
7,"UniProt P21893 (peptide sequence: DCNFPSK, peptide start residue: 181)",-0.813
8,"UniProt P77202 (peptide sequence: TLNIIMGNK, peptide start residue: 240)",0.511
9,"UniProt P76222 (peptide sequence: LLAVADWR, peptide start residue: 97)",-0.698
10,"UniProt P39325 (peptide sequence: STLYLPDTAKEELEK, peptide start residue: 298)",-1.01
11,"UniProt P39280 (peptide sequence: IHSRLPIVIPAR, peptide start residue: 193)",1.51
12,"UniProt P27550 (peptide sequence: IAEAAVVGIPHNIK, peptide start residue: 542)",-2.61
13,"UniProt P75821 (peptide sequence: DIKEDFRPHR, peptide start residue: 126)",-1.6
14,"UniProt P24232 (peptide sequence: MFTHNPELKEIFNMSNQR, peptide start residue: 32)",-1.5
15,"UniProt P00760 (peptide sequence: LKSAASLNSR, peptide start residue: 113)",0.367
16,"UniProt P75830 (peptide sequence: TNLDYTR, peptide start residue: 179)",-0.551

row,Target,log2 fold change
1,"UniProt P14294 (peptide sequence: VQTPVLGLVVR, peptide start residue: 198)",-0.642
2,"UniProt P75745 (peptide sequence: QLLWGNR, peptide start residue: 167)",-0.312
3,"UniProt Q46927 (peptide sequence: QINPECR, peptide start residue: 95)",-2.51
4,"UniProt P45579 (peptide sequence: VAAAHAVHNGLTVLPQTEK, peptide start residue: 253)",0.992
5,"UniProt P75919 (peptide sequence: LLSDDPAKGEGK, peptide start residue: 249)",-0.826
6,"UniProt P21345 (peptide sequence: EVLGKFDKTADQ, peptide start residue: 426)",-1.41
7,"UniProt P10443 (peptide sequence: GLPVVATNDVR, peptide start residue: 193)",0.539
8,"UniProt P24200 (peptide sequence: TLSQPEGSR, peptide start residue: 169)",-0.499
9,"UniProt P08997 (peptide sequence: TLSNGKPVTK, peptide start residue: 467)",-0.591
10,"UniProt P25741 (peptide sequence: LSDVGVDTMK, peptide start residue: 84)",-0.922
11,"UniProt P31660 (peptide sequence: SGNDLHYR, peptide start residue: 38)",1.29
12,"UniProt P03813 (peptide sequence: YTMEQDFYR, peptide start residue: 127)",-0.699
13,"UniProt P76536 (peptide sequence: ALSGGVGAEELK, peptide start residue: 66)",0.555
14,"UniProt P37440 (peptide sequence: LADELCGR, peptide start residue: 45)",-0.817
15,"UniProt P42593 (peptide sequence: MIEVTGVTLK, peptide start residue: 435)",-1.15
